MITF inh: human MITF inhibition, primary screen; actives 0.91% (n = 650,000); O75030; AlphaScreen MITF homodimerization, bead proximity signal; AID 1259374; inhibition, % at 2.6 µM; in the data active = inhibition above about 50%;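 note: 0% = vehicle wells with protein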
TEAD-YAP inh: TEAD-YAP interaction inhibition; HEK-TIYL cells, TEAD-Gal4/YAP UAS-luciferase luminescence; inhibition, % at 9.12 µM; actives 1.4% (n = 640,000); in the data active = inhibition above about 32%;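 note: 0% = median of test compound wells and 100% = reference inhibitor wells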
GPR151 ag: activates the human receptor GPR151; PathHunter beta-arrestin GPR151 cells, luminescence; actives 1% (n = 650,000); AID 1508602; activation, % at 11.2 µM; Q8TDV0; in the data active = activation above about 4.9%;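 note: 0% = median of compound wells and 100% = cells with positive control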
Target sequence (Q8TDV0 whole entry, looked up): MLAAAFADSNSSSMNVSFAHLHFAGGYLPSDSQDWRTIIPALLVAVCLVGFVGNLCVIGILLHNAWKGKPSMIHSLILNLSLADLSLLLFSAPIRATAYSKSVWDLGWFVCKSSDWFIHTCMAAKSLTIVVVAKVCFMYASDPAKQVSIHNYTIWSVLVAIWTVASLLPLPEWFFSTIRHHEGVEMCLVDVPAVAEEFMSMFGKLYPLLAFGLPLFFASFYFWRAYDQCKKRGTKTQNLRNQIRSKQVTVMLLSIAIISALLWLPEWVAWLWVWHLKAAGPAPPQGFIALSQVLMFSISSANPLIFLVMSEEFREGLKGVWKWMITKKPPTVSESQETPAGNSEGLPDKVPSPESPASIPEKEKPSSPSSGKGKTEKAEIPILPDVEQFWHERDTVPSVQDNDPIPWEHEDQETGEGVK
FBW7 activator: activators of human E3 ligase FBW7 | AlphaScreen FBW7–phospho-cyclin E peptide binding, activator screen | normalized activity (activation), % at 26.1 µM | Q969H0 | actives 0.13% (n = 650,000) | AID 1259310; in the data active = normalized activity above about 1.9%;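 note: purified mutant Fbw7 with reduced substrate affinity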
GPR151 confirm: confirmation of human GPR151 activators | shares compounds with GPR151 ag | GPR151 PathHunter beta-arrestin cells, luminescence, 90 min; % of EA-reagent control over plate median | activation, % at 11.2 µM | 6,700 tested, under 10 active;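 active = mean percent activation across replicates above the confirmation screen cutoff of 4.91%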
GPR119 ag: GPR119 activation, counter-screen for GPR151 activators; shares compounds with GPR151 ag; actives 0.3% (n = 6,700); activation, % at 11.2 µM; GPR119 PathHunter beta-arrestin cells, luminescence, 90 min; 0 = compound-well median, 100 = enzyme-acceptor control;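 active = mean percent activation in the counterscreen above 29.09%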;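 note: counterscreen on off-target GPR119 to flag nonselective hits from the GPR151 activator screen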
* hit, by the source's call; . = not tested or not shown; ! = not confirmed by another sample. Shown are actives, neighbours in structure and some others; about 3.5% of the full set was active somewhere.

SMILES	MITF inh	TEAD-YAP inh	GPR151 ag	FBW7 activator	GPR151 confirm	GPR119 ag
CCCn1c(C2CC2)nc2ccccc21	-1	-2	9.9*	0	0	2
COc1ccccc1-c1nnc(C2CCN(S(=O)(=O)c3ccccc3)CC2)o1	-5	0	5.8*	0	0	-10
O=C(COc1ccc(Cl)cc1)Nc1nc(-c2ccc(I)cc2)cs1	-9	-11	0	0	.	.
O=[N+]([O-])c1ccccc1-c1cnn(-c2ccc(F)cc2F)c1	15	-37	5.9*	1	-2	-19
Nc1nc(-c2sc3nc(-c4ccccc4)cc(C(F)(F)F)c3c2N)nc(N2CCOCC2)n1	20	2	2	0	.	.
O=C(NC1CCCCC1)NC1CCN(Cc2nnnn2Cc2ccco2)CC1	-13	0	-1	0	.	.
NC(=O)C1CCN(C(=O)CSCc2c(Cl)cccc2Cl)CC1	-11	2	6.1*	0	0	-3
COc1ccc(S(=O)(=O)n2nc(C)cc2C)cc1	-1	0	5.0*	1	0	-3
Cc1cccc(N=Cc2c(C)[nH]n(-c3ccc(Cl)cc3)c2=O)c1	1	-11	-2	0	.	.
CCOc1nc(NCCC2=CCCCC2)nc(OCC)n1	-3	-7	9.8*	0	1	-9
c1cc(NCCN2CCOCC2)nc(-c2ccc(N3CCOCC3)nc2)n1	11	6	6.1*	0	0	3
CC(=O)N1CCC(N(C(=O)Nc2cccc(Cl)c2C)C(C)C)CC1	4	-1	0	0	.	.
COC(=O)CSC1=C(C#N)C(c2ccc(C)s2)CC(=O)N1 (centres undefined)	10	7	-1	0	.	.
Cc1ccccc1C(=O)Nc1nnc(-c2cccs2)o1	17	-16	-2	0	.	.
COc1ccc(/C(C)=N/N=C2/NC(=O)C(CC(=O)Nc3ccc(C)cc3)S2)cc1 (centres undefined)	3	3	0	0	.	.
COc1ccc(OCC(=O)Nc2ccc3oc(=O)ccc3c2)cc1	-1	10	5.8*	0	0	9
COc1ccccc1NC1CC(=O)N(c2cccc(Cl)c2)C1=O (centres undefined)	2	-9	9.1*	0	0	4
O=[N+]([O-])c1ccc(Sc2nc3ccccc3s2)cc1	7	2	-1	0	.	.
c1cnc(Nc2nc(Nc3ccc4c(c3)OCO4)c3ncn(C4CCCCC4)c3n2)cn1	1	-23	0	0	.	.
COC(=O)c1ccccc1NC(=O)c1ccc(Cl)c(Cl)c1	-4	12	5.1*	0	0	-4
Cc1ccc(-n2c(C)cc(/C=N/Nc3ccccn3)c2C)cc1	2	-19	5.5*	0	0	9
COC(=O)c1cnc(N2CCCCCC2)c2ccccc12	3	-19	-1	0	.	.
O=C(Nc1ccc(Cl)cc1)c1cnn2cc(Br)cnc12	-8	-15	7.3*	0	0	-10
CCOC(=O)c1cnn(-c2ccccc2)c1NC(=O)CSc1ccccn1	11	0	2	0	.	.
COc1ccc(Nc2nc(N)nc(CN3C(=O)c4ccccc4C3=O)n2)cc1	3	0	6.9*	0	0	-2
SMILES	MITF inh	TEAD-YAP inh	GPR151 ag	FBW7 activator	GPR151 confirm	GPR119 ag
COCCCNC(=O)CCCc1cn(C)c2ccccc12	-6	-8	6.6*	0	0	1
CCN(CCN(C)C)Cc1cc(OC)c(OC)cc1[N+](=O)[O-]	24	-5	5.3*	0	0	-6
COCCN1C(=O)c2ccccc2C(C(=O)NC2CCCC2)C1c1c[nH]c2ccccc12 (centres undefined)	4	0	0	0	.	.
COC(=O)c1ccccc1S(=O)(=O)N1CCC(c2nc3ccccc3o2)CC1	2	-3	4	0	.	.
Cc1cccnc1CCNCc1c(C(=O)N2C[C@@H](C)O[C@@H](C)C2)nc2ccc(Cl)cn12	6	10	-1	0	.	.
COc1ccc(S(=O)(=O)N(CC(=O)NCc2cccnc2)C2CCCCC2)cc1OC	2	5	5.2*	0	0	2
CC(C)=CCN1CCN(Cc2ccc(-n3cccn3)cc2C)CC1CCO (centres undefined)	8	-13	11*	0	0	0
O=C(NCCNc1ccc([N+](=O)[O-])cc1Cl)C1CCCN1S(=O)(=O)c1ccccc1 (centres undefined)	1	3	-1	0	.	.
CC1CC(C)CN(S(=O)(=O)c2ccc(Cl)s2)C1 (centres undefined)	0	6	1	0	.	.
Cc1ccc(NC(=O)C2CCCN2Sc2ccccc2[N+](=O)[O-])c(C)c1 (centres undefined)	14	5	6.0*	0	1	9
CC(C)(C)c1ccc(OCC(O)CS(=O)Cc2ccccc2)cc1 (centres undefined)	1	0	5.4*	0	0	6
CN(C)C1=C(Nc2ccc(Cl)c(Cl)c2)C(=O)c2ccccc2C1=O	12	-3	-1	0	.	.
Cc1ccc2c(c1)CC(c1nc3ccc(-c4cn[nH]c4)cc3c(=O)[nH]1)CO2 (centres undefined)	47	-10	-2	0	.	.
CCC(C)CC(=O)SC1CCC2(C)C(=CCC3C2CCC2(C)C(C(C)CCCC(C)C)CCC32)C1 (centres undefined)	7	-2	1	0	.	.
COC(=O)CCC(=O)OC1(C)C(=O)C=C2C=C(C3CC3)OC=C2C1=O (centres undefined)	17	.	5.8*	0	0	9
CCC(=O)N(Cc1cc2cc3c(cc2[nH]c1=O)OCCO3)CC1CCCO1 (centres undefined)	-1	1	-4	0	.	.
CCOC(=O)C1=C(C)N=c2s/c(=C\c3c(F)cccc3Cl)c(=O)n2C1c1ccc(C)cc1 (centres undefined)	-12	-8	-1	0	.	.
CCOC(=O)C(C(=O)NCc1ccccc1)C1CCCCC1 (centres undefined)	-14	-4	5.9*	0	-1	-1
CCOc1ccc(C(=O)Nc2ccc(-c3nc4ccc(C)cc4s3)cc2)cc1Br	-5	0	0	0	.	.
N#Cc1cn(CC(=O)NC2CCCCCC2)c2ccccc12	10	-1	-1	0	.	.
O=C(O)COc1ccc(/C=N/NC(=O)Cn2nnc(-c3ccccc3Cl)n2)cc1	19	3	7.8*	1	0	-11
Cc1sc(NC(=O)Cc2ccccc2[N+](=O)[O-])c(C(N)=O)c1C	9	-6	0	0	.	.
CC(=O)Nc1cnn(-c2ccc(C(=O)N(C)Cc3ccc(Oc4ccccc4)cc3)cc2)c1	6	11	8.4*	0	1	28
Cc1ccc(-n2[nH]c(C)c(/C=N/c3ccccn3)c2=O)cc1	-7	5	-3	0	.	.
COCCCN1C(=O)C(=O)/C(=C(\O)c2ccccc2)C1c1ccc(C(C)C)cc1 (centres undefined)	5	9	5.3*	0	-1	-5
